Screens deposited in PubChem by National Center for Advancing Translational Sciences (NCATS).
IL2 activator: activators of IL-2; IL-2 activation reporter assay, cell-based qHTS; stimulated with anti-CD3/CD4/CD28 beads; in transgenic mouse T cells; activation, % (series mostly up to about 46 µM); 0.065% of 360,000 active; in the data active means activation above about 50%; inconclusive means mostly about 30% to 49%
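Quantitative HTS in unstimulated transgenic mouse T cells, with memory T cells as non-tolerant control and PMA/ionomycin as tolerance-bypass control. Compound pretreatment lasted 60 minutes before 18 h bead stimulation; EGFP/DsRed fluorescence read.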
p53 reactivator: re-activators of mutant p53 | Potency, µM (top dose mostly 92.2 µM), usual class: activators | 0.063% of 320,000 active | H1299 p53-A138V BP100-luciferase reporter, luminescence, 24 h; further: nearly all actives have a fitted effect of over 45% in size
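p53-null H1299 cells stably carrying temperature-sensitive p53-A138V and a BP100-luciferase reporter were pinned with compounds (4-point, 1:5 series) and held 24 hrs at 37 deg C. Luminescence was read 10 min after detection reagent.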
TCR activator: activates T cell receptor signaling. primary human leukocytes, anti-CD3, IL-2 HTRF, 48 h. Potency, µM (titrated, usually from 9.22 µM), usual class: activators. 330,000 tested, under 10 active
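Compounds are tested in HTS on primary human leukocytes co-incubated with a-CD3 beads for 48 hr. IL-2 output is measured by time-resolved FRET.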
BRCA1 expr act: increases BRCA1 expression | MCF7-BRCA1-FFLuc reporter, luminescence, 48 h; response scale: scaled: vehicle 0%, 10 µM genistein 100% | Potency, µM (top dose mostly 46.1 µM), usual class: activators | 1.1% of 380,000 active | AID 624202; further: nearly all actives have a fitted effect of over 80% in size
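Cells: MCF7-BRCA1-FFLuc, 2000/well. Exposure: 48 h, 37 °C, 5% CO2. Read: luminescence, 15 min post-substrate. Controls: genistein 10 microM (maximal activation), DMSO (neutral).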
uPA generation: cell surface uPA generation inhibition; cell surface uPA generation assay, qHTS; Potency, µM (series often up to 38.3 µM), actives largely listed as inhibitors; 0.31% of 330,000 active; active means well fitted inhibition curve with a large enough effect; inconclusive means small, poorly fitted or top-dose-only effect; inactive means no such curve, though single readings can be large or run the other way; tested in mouse RAW 264.7 cells; further: nearly all actives have a fitted effect of over 55% in size
Of the large screens only hits and unclear results are named; the others gave an inactive call. A selection: hits, their analogues and other compounds. The true share with any hit is near 1.4%. Unless noted, the call rests on the fitted dose curve; in most records, active means well fitted curve in the direction sought with a large enough effect; inconclusive means small, poorly fitted or top-dose-only effect, or another doubt; inactive means no such curve, though single readings can be large; an effect the other way counts as inactive or inconclusive.

O=C(Cn1c(=O)n(CCc2ccccc2)c(=O)c2cccnc21)Nc1ccc(F)cc1	none (no result: IL2 activator, p53 reactivator, TCR activator, uPA generation)
Nc1c(C(=O)Nc2ccc3c(c2)OCCO3)nnn1Cc1ccc(F)cc1	BRCA1 expr act 8.91µM
C=CCNC(=O)C(C#N)c1nc2ccccc2nc1N1CCN(Cc2ccccc2)CC1 (centres undefined)	IL2 activator 67
O=C(CNC(=O)C1CCCCC1)OCC(=O)c1ccc([N+](=O)[O-])cc1	none (no result: IL2 activator, p53 reactivator, TCR activator, uPA generation)
COc1ccc(C(=O)/C=C(\C)Nc2ccc3c(c2)OCO3)cc1	p53 reactivator inconclusive, BRCA1 expr act inconclusive
Cc1ccc(OCCSc2nc3ccc(NC(=O)c4ccc5c(c4)OCO5)cc3s2)cc1	none (no result: IL2 activator, p53 reactivator, TCR activator, uPA generation)
COc1cccc(NC(=O)Nc2nccc(C)n2)c1	uPA generation 2.51µM
O=C(Cn1cnc2ccccc2c1=O)Nc1ccc2c(c1)OCCO2	p53 reactivator inconclusive, BRCA1 expr act 3.16µM
CCn1c([N+](=O)[O-])nc2c1c(=O)[nH]c(=O)n2C	uPA generation 10µM
CCN(CC)S(=O)(=O)c1cc(C(=O)N=c2sccn2C)ccc1OC	none
O=C(Nc1cccnc1)c1ccc(Cl)c(S(=O)(=O)N2CCCCC2)c1	none
Cc1ccc(C2CC(=O)Nc3cc4c(cc32)OCCO4)cc1Br (centres undefined)	none (no result: IL2 activator, p53 reactivator, TCR activator, uPA generation)
Cc1ccnc(NC(=O)c2ccc(Cl)c(S(=O)(=O)N3CCCC3)c2)c1	BRCA1 expr act 7.08µM
COc1ccc2sc(NCc3ccccc3)nc2c1	p53 reactivator inconclusive, BRCA1 expr act 2.82µM
CCCCCCCCCC[n+]1ccc(/C=C/c2ccc(N(C)C)cc2)c2ccccc21	none (no result: IL2 activator, p53 reactivator, TCR activator, uPA generation)
COC1=CC(=Cc2c(N)n3nc(CC(=O)N4CCCCC4)sc3nc2=O)C=C(OC)C1=O	IL2 activator 85
O=C(NOCc1ccccc1)c1ccc(Cl)cc1Cl	uPA generation inconclusive
O=[N+]([O-])c1cc(/C=N/N2CCN(c3ccccc3)CC2)ccc1Cl	none
Cc1ccc(C)c(OCc2cc(C(=O)N3C[C@@H](C)O[C@@H](C)C3)no2)c1	p53 reactivator inconclusive, BRCA1 expr act 4.47µM
O=c1/c(=C/c2ccc([N+](=O)[O-])cc2)sc2n1CCCN=2	BRCA1 expr act 3.55µM
Cc1ccc(C)c(Nc2cc(C)nc(-c3ccccc3O)n2)c1	uPA generation 7.08µM
Cc1cccc(CN2C(=O)c3ccccc3S(=O)(=O)c3ccc(C(=O)NCCC4=CCCCC4)cc32)c1	none (no result: IL2 activator, p53 reactivator, TCR activator, uPA generation)
C1=CN2CC=Cc3cc(/C=C/c4ccnc5ccccc45)cc(c32)C1	none (no result: IL2 activator, p53 reactivator, TCR activator, uPA generation)
Cc1cc(CN(C)C(=O)c2ccc3nc(Cc4ccccc4F)oc3c2)n[nH]1	none
Cc1ccc(O)c(N=Nc2nccs2)c1	p53 reactivator inconclusive, uPA generation 2.2µM
Cc1ccc(Nc2nc(N)c3ccccc3n2)cc1C	BRCA1 expr act inconclusive, uPA generation 7.1µM (no result: p53 reactivator, TCR activator)
CCN(C(=O)c1cccn(Cc2cccc(Cl)c2)c1=O)c1ccccc1	none (no result: IL2 activator, p53 reactivator, TCR activator, uPA generation)
O=[N+]([O-])c1ncccc1OCc1ccc(Cl)c(Cl)c1	BRCA1 expr act 7.1µM
COc1ccc(/C=C2\CCc3ccccc3C2=O)cc1OC	p53 reactivator inconclusive
COc1cccc(/C=C2\CCc3ccccc3C2=O)c1	p53 reactivator inconclusive, BRCA1 expr act 12.6µM
Cc1ccc(/C=C/C(=O)Nc2ncc(C)s2)o1	p53 reactivator inconclusive, BRCA1 expr act 3.16µM
CCOc1ccc(OCC)c(NC(=O)C2CCCN(S(=O)(=O)c3cc(Br)cc4c3N(C(=O)CC)CC4)C2)c1 (centres undefined)	none (no result: IL2 activator, p53 reactivator, TCR activator, uPA generation)
c1ccc(OCCOc2ncnc3sccc23)cc1	p53 reactivator inconclusive, BRCA1 expr act 7.1µM
CCOC(=O)C(C(=O)OCC)C1N=C(N)N=C2Oc3ccccc3N21 (centres undefined)	BRCA1 expr act 13µM
Clc1ccc(OCc2nc(-c3ccncc3)no2)cc1	p53 reactivator inconclusive, BRCA1 expr act 11.2µM (no result: TCR activator)
Cc1ccc(CNc2ccc3c(c2)ncn3C)cc1	BRCA1 expr act 5µM (no result: TCR activator)
CC1CCCC(NC(=O)c2ccc3c(c2)OCO3)C1C (centres undefined)	BRCA1 expr act 3.5µM
COc1cc2nc(N3CCCCC3)nc(NC3CC3)c2cc1OC	none (no result: IL2 activator, p53 reactivator, TCR activator, uPA generation)
CCC(CO)Oc1cc(NCc2ccc(Cl)cc2)c2ncn(C(C)C)c2c1 (centres undefined)	none
Cc1ccc(C)c(OCCC(=O)OCC(=O)N2CCN(S(=O)(=O)c3ccc(Cl)cc3)CC2)c1	uPA generation 10µM
CCOC(=O)c1c(NC(=O)CSc2cn(CCNC(=O)c3ccc(OC)c(OC)c3)c3ccccc23)sc2c1CCCC2	none (no result: IL2 activator, p53 reactivator, TCR activator, uPA generation)
CN(C(=O)c1ccccc1Cl)C1CCCCC1	none (no result: uPA generation)
Cc1cc(N2CCOCC2)nc2ccc(Cl)cc12	p53 reactivator inconclusive, BRCA1 expr act 7.94µM
O=C(CN1C(=O)C2(SCC(=O)N2c2ccc(F)c(F)c2)c2ccccc21)NCCc1ccccc1 (centres undefined)	none (no result: IL2 activator, p53 reactivator, TCR activator, uPA generation)
N/C(=N\OC(=O)COc1ccccc1)c1cccnc1	none
Cc1cccc(Nc2ncc3c(n2)CC(c2ccco2)CC3=O)c1 (centres undefined)	none
CCOC(=O)c1ccc2[nH]c3c(c2c1)CCCC3C(=O)OCC (centres undefined)	none
O=C(Nc1ccc(Br)cc1)c1ccco1	p53 reactivator inconclusive, BRCA1 expr act inconclusive (no result: TCR activator)
O=c1cc(-c2ccccc2F)oc2ccccc12	p53 reactivator inconclusive, BRCA1 expr act 13µM
O=S(=O)(c1ccc2ccccc2c1)N1CCN(c2nc(-c3ccccc3)nc3ccccc23)CC1	none (no result: IL2 activator, p53 reactivator, TCR activator, uPA generation)
CC(=O)Nc1cccc(OCCCOc2ccc([N+](=O)[O-])cc2)c1	none
Cn1c(=O)n(CCOc2ccc(Cl)cc2Cl)c2ccccc21	none
O=C(C[n+]1ccccc1Br)c1ccc(I)cc1	none (no result: IL2 activator, p53 reactivator, TCR activator, uPA generation)
O=C(CSc1nnc2ccccn12)Nc1ncc(Cl)cc1Cl	p53 reactivator inconclusive, BRCA1 expr act 10µM (no result: uPA generation)
CN(NC(=O)/C=C/C(=O)O)c1ncc(C(F)(F)F)cc1Cl	none
O=C(Nc1nc(-c2ccccn2)cs1)c1cccc(S(=O)(=O)N2CCOCC2)c1	uPA generation 10µM
CCOc1ccc(CNC(=O)c2c(C)nn(-c3ccc(F)cc3)c2-n2cccc2)cc1	none (no result: IL2 activator, p53 reactivator, TCR activator, uPA generation)
Cc1ccc(-c2cc(N)n(-c3ccc(F)cc3)n2)cc1	BRCA1 expr act 5µM
C/C(=C1/C=Nc2ccccc21)c1ccc(N(C)C)cc1	none (no result: IL2 activator, p53 reactivator, TCR activator, uPA generation)
Cc1cccc(NC(=O)C(=O)NCCc2sc(-c3ccccc3)nc2C)c1C	none (no result: IL2 activator, p53 reactivator, TCR activator, uPA generation)
CCOC(=O)N1CCN(C(=O)c2cc3c(s2)-c2c(C)cccc2OC3)CC1	none
CCOC(=O)c1ccc(-c2ccc3c(c2)CCC3)nc1C	p53 reactivator inconclusive, BRCA1 expr act 10µM
c1ccc(CSc2nc3ncccn3n2)cc1	p53 reactivator inconclusive, BRCA1 expr act 2.5µM
O=C(Nc1ccccc1F)NC1CCCCCCC1	p53 reactivator inconclusive, BRCA1 expr act 3.55µM
